Inconclusive results are not listed. Activity calls are given as the source filed them. Calls come from the whole dose curve; as a rule, active = well fitted curve in the direction sought with a large enough effect in the repeat runs; inconclusive = weak or mixed curves; inactive = no such curve, though single readings can be large; an effect the other way counts as inactive or inconclusive.
Legend:
[1] = A CellTox Green Cytotoxicity Assay to monitor cytotoxicity in HEK293 cells - 40 hour (AID 1224871); note: nearly all actives have a fitted effect of over 45% in size; note: potency is the fitted concentration of half-maximal effect
In short: (§1)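 Homogeneous no-lysis format: HEK293 cell suspension mixed with CellTox Green reagent, seeded, incubated 5 h at 37 C/5% CO2, then dosed by pintool with compound in DMSO.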

[2] = qHTS RealTime-Glo MT Cell Viability Assay in HEK293 cells - 16 hour (AID 1224872); note: nearly all actives have a fitted effect of over 50% in size; note: potency is the fitted concentration of half-maximal effect
In short: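 Assay medium contained NanoLuc luciferase plus cell-permeant prosubstrate, added with HEK293 cells at 600 cells/well. After 5 h at 37 C/5% CO2 compounds were added; plates stayed at 37 C for 40 h with serial luminescence reads.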

[3] = qHTS RealTime-Glo MT Cell Viability Assay in HEK293 cells - 40 hour (AID 1224874); settings: RealTime-Glo luminescence; max response: hits give low values; note: nearly all actives have a fitted effect of over 50% in size; note: potency is the fitted concentration of half-maximal effect
In short: (§2)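 Measured as luminescence from the same continuously cultured HEK293 wells at successive time points (0, 8, 16, 24, 32, 40 h) after compound addition. Reagent present from seeding; dosing at 5 h; incubation 37 C.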

[4] = A CellTox Green Cytotoxicity Assay to monitor cytotoxicity in HEK293 cells - 24 hour (AID 1224875); note: nearly all actives have a fitted effect of over 45% in size; note: potency is the fitted concentration of half-maximal effect
In short: as §1

[5] = A CellTox Green Cytotoxicity Assay to monitor cytotoxicity in HepG2 cells - 16 hour (AID 1224876); note: nearly all actives have a fitted effect of over 45% in size; note: potency is the fitted concentration of half-maximal effect
In short: (§3)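 Fluorescent DNA-binding dye, 600 HepG2 cells/well, 5 h preincubation then compound in DMSO; same plates read at 0–40 h, 37 C.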

[6] = qHTS RealTime-Glo MT Cell Viability Assay in HepG2 cells - 32 hour (AID 1224877); note: nearly all actives have a fitted effect of over 55% in size; note: potency is the fitted concentration of half-maximal effect
In short: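 qHTS, HepG2, 600 cells/well, RealTime-Glo (NanoLuc + prosubstrate) added with cells; 5 h preincubation; DMSO compound addition; 37 C; luminescence at 0/8/16/24/32/40 h.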

[7] = A CellTox Green Cytotoxicity Assay to monitor cytotoxicity in HepG2 cells - 40 hour (AID 1224879); note: nearly all actives have a fitted effect of over 40% in size; note: potency is the fitted concentration of half-maximal effect
In short: as §3

[8] = qHTS RealTime-Glo MT Cell Viability Assay in HEK293 cells - 0 hour (AID 1224880); note: top concentration of the series differs between compounds; nearly all actives have a fitted effect of over 45% in size
In short: as §2

[9] = A CellTox Green Cytotoxicity Assay to monitor cytotoxicity in HepG2 cells - 24 hour (AID 1224878); note: nearly all actives have a fitted effect of over 45% in size; note: potency is the fitted concentration of half-maximal effect
In short: as §3

[10] = qHTS RealTime-Glo MT Cell Viability Assay in HepG2 cells - 8 hour (AID 1224873); note: nearly all actives have a fitted effect of over 55% in size; note: potency is the fitted concentration of half-maximal effect
In short: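 Real-time viability: cells seeded at 600 per well together with NanoLuc and cell-permeant prosubstrate, compounds added after 5 h incubation. Luminescence tracked at 0, 8, 16, 24, 32 and 40 h of exposure.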
% is set by controls: 0 for no effect and ±100 for the full control effect.

O=C1OCCN1/N=C/c1ccc([N+](=O)[O-])o1
inactive: Potency [1] | Potency [2] | max response [3] 2.01% | Potency [4] | Potency [5] | Potency [6] | Potency [7] | Potency [8]

CC[C@@H]([C@H](C)O)n1ncn(-c2ccc(N3CCN(c4ccc(OC[C@@H]5CO[C@@](Cn6cncn6)(c6ccc(F)cc6F)C5)cc4)CC3)cc2)c1=O
active: Potency [2] 5.35 µM | Potency [3] 5.35 µM
inactive: Potency [1] | Potency [4] | Potency [5] | Potency [7] | Potency [8]

O=C(CCCCCCCCC#CI)Oc1ccccc1
inactive: Potency [1] | Potency [2] | Potency [4] | Potency [5] | Potency [9] | Potency [7] | Potency [8]
active: Potency [3] 5.35 µM | Potency [6] 4.77 µM

CC(=N\O)/C(C)=N/O
inactive: Potency [1] | Potency [2] | Potency [10] | Potency [4] | Potency [6] | Potency [9] | Potency [7] | Potency [8]

CCc1cccc(N(C)C(N)=Nc2cccc3ccccc23)c1
inactive: Potency [1] | Potency [2] | Potency [10] | Potency [4] | Potency [5] | Potency [6] | Potency [8]

O=C(O)c1ccc(CO)o1
inactive: Potency [1] | Potency [2] | Potency [10] | Potency [4] | Potency [5] | Potency [6] | Potency [9] | Potency [7] | Potency [8]

CCCCCCCCCCCCCCC[C@H](O)[C@@H](N)CO
active: Potency [1] 23.9 µM | Potency [2] 21.3 µM | Potency [3] 26.8 µM | Potency [4] 21.3 µM | Potency [5] 23.9 µM | Potency [6] 26.8 µM | Potency [9] 26.8 µM | Potency [7] 26.8 µM
inactive: Potency [8]

C[Si]1(C)O[Si](C)(C)O[Si](C)(C)O1
inactive: Potency [1] | Potency [10] | max response [3] 0.932% | Potency [4] | Potency [5] | Potency [6] | Potency [9] | Potency [7] | Potency [8]

CC(=O)Nc1ccccc1C
inactive: Potency [1] | Potency [2] | Potency [10] | Potency [4] | Potency [6] | Potency [9] | Potency [7] | Potency [8]

CCOC(=O)[C@@H](C)Oc1ccc(Oc2nc3ccc(Cl)cc3o2)cc1
active: Potency [2] 21.9 µM | Potency [10] 7.76 µM
inactive: Potency [1] | Potency [4] | Potency [5] | Potency [9] | Potency [7] | Potency [8]

CCOC(=O)c1ccccc1C
inactive: Potency [1] | Potency [2] | Potency [10] | Potency [4] | Potency [5] | Potency [6] | Potency [9] | Potency [7] | Potency [8]

CNC(=S)NC
active: Potency [7] 54.9 µM
inactive: Potency [1] | Potency [2] | Potency [10] | Potency [4] | Potency [6] | Potency [8]

COc1ccc(C(=O)c2cccc(O)c2)c(OC)c1
inactive: Potency [1] | Potency [2] | Potency [10] | Potency [4] | Potency [5] | Potency [6] | Potency [7] | Potency [8]

CC(C)=CC=O
inactive: Potency [1] | Potency [10] | max response [3] 12.5% | Potency [4] | Potency [5] | Potency [6] | Potency [9] | Potency [7] | Potency [8]

CCCCCCOC(=O)C(C)C
inactive: Potency [1] | Potency [2] | Potency [10] | Potency [4] | Potency [5] | Potency [6] | Potency [9] | Potency [7] | Potency [8]

CCC(C(=O)OCCN(CC)CC)c1ccccc1 (stereo not drawn)
inactive: Potency [1] | Potency [2] | Potency [10] | Potency [4] | Potency [5] | Potency [6] | Potency [9] | Potency [7] | Potency [8]

CCC(C)(C)C1CCC(O)CC1 (stereo not drawn)
inactive: Potency [1] | Potency [2] | Potency [10] | Potency [4] | Potency [6] | Potency [8]

Cc1cc(S(=O)(=O)O)ccc1N=Nc1c(O)ccc2ccccc12
inactive: Potency [1] | Potency [2] | max response [3] -12.7% | Potency [4] | Potency [5] | Potency [6] | Potency [9] | Potency [7] | Potency [8]

CCOC(=O)C(C)Oc1ccc(Oc2nc3ccc(Cl)cc3o2)cc1 (stereo not drawn)
active: Potency [2] 21.9 µM | Potency [10] 15.5 µM
inactive: Potency [1] | Potency [4] | Potency [5] | Potency [7] | Potency [8]

NC(=O)Cn1c(=O)cc(CCN2CCN(c3nccc4sccc34)CC2)c2ccc(F)cc21
inactive: Potency [1] | Potency [4] | Potency [5] | Potency [9] | Potency [7]
active: Potency [2] 49 µM | Potency [3] 43.6 µM

Cc1ccc(S(=O)(=O)NC2CCCCC2)cc1
inactive: Potency [1] | Potency [2] | Potency [10] | Potency [4] | Potency [5] | Potency [6] | Potency [7] | Potency [8]

C=CCOC(=O)/C=C\C(=O)OCC=C
inactive: Potency [1] | Potency [2] | Potency [10] | Potency [4] | Potency [6] | Potency [9] | Potency [7] | Potency [8]
